From PubChem BioAssay
DRD3 agonist = activates the human D3 dopamine receptor | P35462 | D3R DiscoveRx beta-arrestin cells, luminescence, 90 min | max activation, % | 410,000 compounds, 0.58% hits; in the data active = max activation above about 30%; also: 0% is about no effect
Target sequence (P35462 whole entry, looked up): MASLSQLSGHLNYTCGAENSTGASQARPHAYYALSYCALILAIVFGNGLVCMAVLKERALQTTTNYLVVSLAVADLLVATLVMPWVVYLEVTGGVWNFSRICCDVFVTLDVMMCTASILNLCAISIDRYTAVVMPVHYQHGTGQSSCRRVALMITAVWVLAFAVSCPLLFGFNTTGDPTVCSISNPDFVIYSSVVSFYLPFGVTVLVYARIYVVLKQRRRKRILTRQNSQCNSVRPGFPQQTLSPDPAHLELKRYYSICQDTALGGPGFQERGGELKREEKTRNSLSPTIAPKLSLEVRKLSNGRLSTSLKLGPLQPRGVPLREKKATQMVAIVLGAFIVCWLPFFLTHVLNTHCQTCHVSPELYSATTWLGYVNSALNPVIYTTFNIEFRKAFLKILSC
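Agonist-mode cell screen: cells plated at 1500/well and incubated overnight at 37 °C, then exposed to library compounds for 90 min at 37 °C. Detection reagent was added for 30–60 min at room temperature, and luminescence was read.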
D1 antagonist = antagonists of human D1 dopamine receptor; HEK293 TREx D1 cells, calcium flux, dopamine EC80; hits give low values; activity change, negative = inhibition, % at 10 µM; 360,000 compounds, 3.2% hits; AID 504652; in the data active = activity change below about -30%; also: % is scaled to controls: 0 for no effect and ±100 for the full control effect
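After overnight tetracycline induction at 30 C, force-coupled D1 HEK293 cells took up a no-wash calcium dye at room temperature. Compounds were added and monitored 180 s, and the response to EC80 dopamine was then recorded.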
DRD3 antagonist = blocks the human D3 dopamine receptor; P35462; D3R cells, DiscoveRx beta-arrestin luminescence, antagonist mode; hits give low values; max response, negative = inhibition, %; 360,000 compounds, 2.5% hits; in the data active = max response below about -50%; inconclusive = no clear call, values can overlap the other calls; also: % is scaled to controls: 0 for no effect and ±100 for the full control effect
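Cells expressing the human receptor were seeded at 1500 cells/well, incubated overnight at 37 degrees C in 5% CO2, then exposed to library compounds with dopamine controls for 90 minutes at 37 degrees C before luminescent detection.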
D1 agonist = agonists of human D1 dopamine receptor. 360,000 compounds, 1% hits. activation, % at 2 µM. P21728. HEK293 T-REx D1 cells, calcium flux, agonist mode; in the data active = activation above about 30%; also: 0% is about no effect
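Tetracycline-induced HEK293 TREx D1 cells, force-coupled to calcium signalling, were dye-loaded with a no-wash calcium kit. Compound was pin-added after a 10 s baseline. Fluorescence was read kinetically at 1 cycle/s for 180 s, with calcium rises flagged as agonism.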
D1 PAM = human D1 dopamine receptor positive modulation; P21728; HEK293 TREx D1 cells, calcium flux, dopamine EC20 potentiation; potentiation, % at 10 µM; 360,000 compounds, 0.036% hits; in the data active = potentiation above about 30%; also: 0% is about no effect
* = called active by the depositor; ? = inconclusive; . = no result shown; ! = a repeat was not active. In the library only some 6.1% were active in any assay of this set; here they are far more common.

SMILES	DRD3 agonist	D1 antagonist	DRD3 antagonist	D1 agonist	D1 PAM
O=C(CNC1CCCCCC1)Nc1ccccc1N1CCCCC1	-1.6	32.9	-63.7*	-0.7	6.0
CSc1ncccc1C(=O)N1CCC(C)(C(=O)O)C1 (centres undefined)	-10.9	.	0.0	.	.
CC1(C)CC(=O)C2=C(C1)Nc1cc(Cl)ccc1S2	30.7*	-7.7	13.9	6.8	-4.3
CN(C)CCN(Cc1ccco1)C(=O)c1oc2ccccc2c1NC(=O)COc1ccccc1	-16.3	-40.3*	-2.1	16.0	-13.0
COc1nc(-c2ccccc2)ccc1-c1noc(-c2cccs2)n1	1.9	.	46.7	.	.
COc1ccc(CN2C[C@@H](CO)O[C@@H](n3cnc4c(N5CCN(CCO)CC5)ncnc43)C2)cc1	-0.9	.	-17.3	.	.
Cc1ccc2c(c1)C(=C(C#N)C#N)C(=O)N2CCN1CCCCC1	-12.8	20.4	-54.6*	-0.4	-2.0
O=C(Nc1ccc2c(c1)OCCO2)C(CCc1ccccc1)N1CCN(C/C=C/c2ccccc2)CC1 (centres undefined)	-6.8	.	-108.7*	.	.
CC(C)Cc1ccc(C(C)C(=O)Nc2ccccc2O)cc1 (centres undefined)	-7.2	-26.4	-21.6	64.9*	-16.6
Cc1ccc(OCC(=O)Nc2ccc(S(=O)(=O)N3CCCC3)cc2)cc1	1.6	3.1	4.2	3.6	1.0
CS(=O)(=O)N(CC(=O)NCc1ccco1)c1ccc(OCc2ccccc2)cc1	6.8	3.6	0.2	17.3	1.4
CCC(CC)C(=O)Nc1ccc(S(=O)(=O)N2CCC(c3nc4ccccc4s3)CC2)cc1	-6.8	0.0	.	-0.7	-3.2
Cn1c(=O)c(C(N)=S)cn(-c2ccccc2)c1=O	2.1	-10.3	0.4	5.3	3.4
CCOC(=O)C1=C(O)/C(=C\c2cc(C)n(-c3ccc(F)cc3)c2C)N=C1C	-7.6	-32.2*	-24.1	6.0	-2.1
O=C(CS(=O)CC(=O)N(CC(=O)NC1CCCC1)c1ccccc1F)Nc1ccc(F)cc1 (centres undefined)	4.3	-35.2*	4.9	0.0	0.9
CC[C@@H](C)[C@H](NC(=O)OC(C)(C)C)c1nnc(S(=O)(=O)Cc2cc(C)ccc2C)o1	-8.1	-14.7	-79.4*	5.8	-4.8
COCCNC(=O)c1cn(C)c2ccc(S(=O)(=O)N3CCCC3)cc2c1=O	3.3	-30.8*	4.5	4.1	0.9
Cc1cc(SCC(=O)N2c3ccccc3NC(=O)CC2C)nc2ccccc12 (centres undefined)	-0.5	.	-21.2	.	.
COc1ccc(C(CNC(=O)C(CCSC)NC(=O)c2ccccc2Cl)N2CCCCC2)cc1 (centres undefined)	-22.6	-4.3	-59.1*	2.8	.
CCn1cc(C(=O)NCc2ccccc2Cl)c(=O)c2cc(S(=O)(=O)N3CCCCCC3)ccc21	2.2	-61.9*	.	3.6	-1.8
CCN(CC)c1ccc(N=C2C=CC(=O)C=C2NC(C)=O)cc1	-13.7	.	-19.5	.	.
CCCS(=O)(=O)Nc1c(C(=O)OC)[nH]c2ccccc12	-10.5	-18.1	2.7	4.7	-3.6
CCNC(=O)C1(C)CCCN1C(=O)c1cc(OC)c(OC)c(OC)c1 (centres undefined)	4.4	.	7.2	.	.
CCCC(=O)Nc1nnc(SCc2cc(=O)c3ccc(C)cc3[nH]2)s1	-2.7	-19.0	.	2.8	-2.9
O=C(NCC1CCCCC1)c1ccc2nc([C@@H]3O[C@H](CO)[C@@H](O)[C@H]3O)[nH]c2c1	-3.9	.	12.1	.	.
SMILES	DRD3 agonist	D1 antagonist	DRD3 antagonist	D1 agonist	D1 PAM
COc1cc(Cl)c(NC(=O)CN(C)S(=O)(=O)c2ccc3c(c2)CCCC(=O)N3)c(OC)c1	5.5	-23.5	.	6.3	-9.1
Cc1ccc(S(=O)(=O)N2CCN(CCOc3c(Cl)cccc3Cl)CC2)cc1C	-0.5	16.6	-8.1	5.2	0.8
O=C(NCc1noc2ccccc12)N1CCN(c2ccccc2)CC1	-3.8	-6.8	.	-0.3	-1.9
CCOc1ccc(/C=C2\SC(=S)N(CC(=O)NCCCN3CCOCC3)C2=O)cc1	-13.6	-6.3	-23.6	2.1	-8.3
COc1cc(Cl)ccc1OCc1cc(C(=O)N2C[C@]3(C)C[C@H]2CC(C)(C)C3)no1	3.9	16.3	-0.7	37.6*	7.8
CN(C(=O)CSc1nncn1-c1ccccc1)C1CCS(=O)(=O)C1 (centres undefined)	-1.7	1.5	-54.3*	1.7	2.1
CC1OC2(C)OC(=N)C1(C#N)C(C#N)(C#N)C2c1ccccc1 (centres undefined)	-4.9	-35.4*	-9.7	4.1	4.5
CCC(C(=O)Nc1ccc(S(=O)(=O)N(C)C2CCN(C)CC2)cc1)c1ccccc1 (centres undefined)	-1.9	-14.3	4.5	30.3*	-9.1
O=C(Cc1ccccc1[N+](=O)[O-])NC1CCN(Cc2ccccc2)CC1	-25.4	4.8	0.0	-0.3	0.3
O=C(NCCCN1CCN(c2cccc(Cl)c2)CC1)c1sc2ncccc2c1-n1cccc1	2.8	-35.0*	.	1.9	-4.5
COc1ccc(C)cc1NC(=O)CN(c1cc(C(F)(F)F)ccc1Cl)S(C)(=O)=O	-6.7	7.8	.	2.2	-0.1
Cc1ccc(NC(=O)CSc2nnc(-c3ccco3)c(-c3ccco3)n2)cc1	-0.9	-8.6	-59.6*	-1.4	2.2
O=C(C[n+]1cccc(CNC(=O)c2ccc(OC(F)F)cc2)c1)Nc1ccccc1Cl	-6.0	-31.7*	-16.8	1.0	-2.1
C=CC[N+]1([C@H]2C[C@H]3[C@@H]4CC[C@H]5C[C@H](OC(C)=O)[C@@H](N6CCCCC6)C[C@]5(C)[C@H]4CC[C@]3(C)[C@H]2OC(=O)CC)CCCCC1	-13.5	.	.	.	.
O=C1c2ccccc2S(=O)(=O)c2cc(C(=O)N3CCN(c4ccc(Cl)cn4)CC3)ccc21	43.9*	.	22.0	.	.
O=C(/C=C/c1cccc([N+](=O)[O-])c1)N1CCN(c2ccccc2F)CC1	4.1	-58.4*	1.5	0.0	-7.5
Cc1ccc(NC(=O)C2=C(O)c3sccc3N(C)S2(=O)=O)cc1	0.0	-6.3	?	0.4	-4.2
Brc1ccc(-c2noc(COc3ccc4c(c3)CCC4)n2)o1	-2.8	-2.2	22.6	9.5	1.3
CCCCn1c(CNC(=O)c2ccc(OC)cc2)nnc1SCC(=O)Nc1ccccc1	3.5	-68.6*	.	0.9	-5.6
O=C(NCCCN1CCCC1=O)c1ccc2c(c1)NC(=O)c1ccccc1S2	-0.7	-32.1*	12.6	0.7	.
O=C(Nc1ccc(Cl)cc1)Nc1ccc(Cl)c(C(F)(F)F)c1	0.5	.	.	.	.
Cc1ccc2occ(CC(=O)N(Cc3ccc(N(C)C)cc3)C3CCS(=O)(=O)C3)c2c1 (centres undefined)	9.5	-42.7*	.	1.1	1.9
CCCCNC(=O)C1(C)CCN1C(=O)c1ccc(C(F)(F)F)nc1C (centres undefined)	-4.4	.	-5.6	.	.
CCc1ccc(NC(=O)Nc2cccs2)cc1	6.0	-36.9*	10.9	10.7	-6.6
COc1cccc(NC(=O)CSC2=NN3CCCC(=O)N=C3S2)c1	-3.4	-1.4	8.0	6.8	-8.1
CN(C)c1ccc(NC(=O)Nc2ccc3c(c2)c(=O)n(C)n3-c2ccccc2)cc1	-4.9	.	0.1	.	.
O=C(CSC(=S)N1CCCC1)N1CCN(S(=O)(=O)c2cccc([N+](=O)[O-])c2)CC1	-23.7	-32.9*	-6.7	4.8	-4.5
CN1CCN(c2ccccc2NC(=O)c2ccc(-c3ccc(Cl)c(Cl)c3)o2)CC1	-17.6	32.0	15.1	-0.2	0.5
